Screening results deposited in PubChem by several laboratories.
Sampled rows, rich in hits. Any-hit rate of the full collection: about 3.8%.
697 NFkB inh: lowers PMA/ionomycin-induced NF-kB signal in 697 B cells; 697 B-cell NF-kB luciferase reporter, 16 h; inhibition, % at 4 µM; hit rate 0.33% among 330,000; AID 435022; in the data active = inhibition above about 35%
Mdm2 MdmX PPI: human Mdm2/MdmX binding inhibition; SaOS-2 split-luciferase Mdm2/MdmX complementation, luminescence; inhibition, % at 8 µM; hit rate 3% among 330,000; AID 485346; O15151+Q00987;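 active = inhibition of at least 50% at 8 µM in the primary screen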
Gli-Sufu block: blocks Gli-Sufu signaling in a luciferase reporter; Sufu-KO-LIGHT fibroblasts, Gli luciferase reporter luminescence; inhibition, % at 5 µM; hit rate 0.74% among 340,000; AID 588413;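 active = inhibition above about 55%, limit read from the data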;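 note: 0% = DMSO-treated cells and 100% = wells with medium but no cells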
Jurkat NFkB inh: lowers PMA/ionomycin-induced NF-kB signal in Jurkat cells; AID 435003; PMA/ionomycin-induced NF-kB luciferase reporter, luminescence; hit rate 0.53% among 330,000; inhibition, % at 4 µM; in the data active = inhibition above about 50%
Shn3 3UTR inh: reduces Shn3 3'UTR luciferase signal in osteoblasts; Clone20 osteoblast Shn3 3'UTR firefly luciferase, 24 h; inhibition, % at 12.5 µM; hit rate 0.52% among 360,000; AID 588674;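 active = mean inhibition of at least 75% with every replicate also reaching 75%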;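 note: 0% = median of neutral control wells and 100% = pilot-screen positive control compound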
Mdm2 MdmX conf: confirmation of human Mdm2/MdmX interaction inhibitors | shares compounds with Mdm2 MdmX PPI | Mdm2-MdmX binding, luminescent assay | inhibition, % at 8 µM | hit rate 55% among 10,000 | AID 489028; in the data active = inhibition above about 40%
Full FLuc ctr: counter-screen for Mdm2/MdmX inhibitors: full-length luciferase. SaOS-2 full-length luciferase counterscreen, luminescence. inhibition, % at 8 µM. hit rate 77% among 6,200. shares compounds with Mdm2 MdmX PPI;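 active = mean inhibition at 8 µM reaching about 37%, which flags the compound as non-specific, limit read from the data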;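 note: p53-null SaOS-2 cells with luciferase driven by a doxycycline-inducible promoter; compound on cells about two nights before reading with doxycycline added after day one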
* marks the source's active call; other numbers are inactive results; x = not tested or not shown.

SMILES	697 NFkB inh	Mdm2 MdmX PPI	Gli-Sufu block	Jurkat NFkB inh	Shn3 3UTR inh	Mdm2 MdmX conf	Full FLuc ctr
CN1CCCN(C(=O)c2cc(-c3ccc(Cl)c(Cl)c3Cl)nc3ccccc23)CC1	-3	53*	4	-7	2	28	76*
COc1ccc(CN2CCN(CC(O)Cn3c4ccccc4c4ccccc43)CC2)cc1 (centres undefined)	-9	66*	18	-7	3	35	79*
CCc1ccccc1OCC(=O)Nc1cc(S(=O)(=O)N2CCOCC2)ccc1N1CCCCC1	-15	52*	21	10	61	41*	83*
Cc1nn2c(NCc3ccccn3)c3c(nc2c1-c1ccccc1)CCC3	6	53*	43	-2	50	33	7
COC(=O)C1=C(Nc2ccc(C)cc2)C=C(C)C(C(=O)OC)C1c1cccc(OC)c1 (centres undefined)	-16	53*	10	21	9	57*	62*
CCn1c(COc2cc(C)ccc2C(C)C)nnc1SCC(=O)Nc1nccs1	18	22	-5	-8	1	x	x
CCN(C(=O)c1cc2c(=O)[nH]c3ccc(C)cc3c2s1)c1ccccc1C	-62	57*	6	-21	28	-9	x
COc1ccc(C(=O)Nc2cc(C)c3c(=O)oc4ccccc4c3n2)cc1	10	74*	6	6	-13	25	x
Cc1cccc(-n2nc3c([n+]2[O-])CCc2nonc2-3)c1C	-8	-4	1	6	19	x	x
CC1CC2(CCCC2)Nc2ccc(F)cc21 (centres undefined)	26	0	4	1	7	x	x
COc1ccccc1-n1c(SCC(=O)Nc2cc(C)on2)nc2c([nH]c3ccccc32)c1=O	19	44	7	20	6	x	x
C=CCn1c(SCC(=O)N2CCc3ccccc3C2)nc2ccccc2c1=O	-56	-4	-1	-32	-3	x	x
CC(=O)Nc1nc(-c2ccccc2)c(-c2ccccc2)o1	-11	7	-13	-23	21	x	x
COC(=O)c1ccccc1S(=O)(=O)NNC(=O)Nc1ccccc1	15	69*	31	1	-12	50*	75*
O=C(C1CCCN(c2ncnc3c2nc2n3CCCCC2)C1)N1CCN(c2cccc(Cl)c2)CC1 (centres undefined)	-42	57*	27	-4	26	9	x
Nc1nonc1-c1nc2ccccc2n1Cc1ccc(F)cc1Cl	3	62*	5	20	-165	49*	83*
CCN(CC)S(=O)(=O)c1ccc(C)c(NS(=O)(=O)c2cc(/C=C/C(=O)O)cc(OC)c2OC)c1	-5	-6	8	-14	10	x	x
Cc1ccc(F)cc1NC(=O)CSc1nc(Nc2ccccc2)nc(N2CCOCC2)n1	-12	74*	12	6	23	17	x
Cc1ccc(C(=O)NCCCCNC(=O)c2ccc(C)o2)o1	12	4	-2	-6	-9	x	x
O=C(CC(=O)c1cccs1)c1ccncc1	x	x	-9	x	-30	x	x
COc1ccc(NC(=O)c2ccc(-c3ccc(-c4noc(C)n4)cc3C)cc2)cc1N1CCN(C)CC1	-19	99*	8	-18	-17	23	x
O=c1oc2cc(Oc3ccc(C(F)(F)F)cc3[N+](=O)[O-])ccc2c2c1CCC2	-6	12	5	2	17	x	x
COC(=O)[C@@]1(C)[C@H]2C(=O)N(Cc3ccccc3)C(=O)[C@H]2[C@H]2CN=C(SCc3ccc(Cl)cc3)N21	-15	97*	4	x	-3	100*	56*
O=C(/C=C/c1cc([N+](=O)[O-])ccc1OC(F)F)Nc1cccc([N+](=O)[O-])c1	34	75*	25	3	17	23	x
CCCn1nc(C(=O)Nc2ccc(-n3cnnn3)cc2)c2ccccc2c1=O	5	29	-3	4	-10	x	x
SMILES	697 NFkB inh	Mdm2 MdmX PPI	Gli-Sufu block	Jurkat NFkB inh	Shn3 3UTR inh	Mdm2 MdmX conf	Full FLuc ctr
O=C(NCC1CCCCC1)C1(CC2CC(c3ccc(Cl)cc3)=NO2)CCNCC1 (centres undefined)	18	67*	11	-5	-5	26	x
COc1ccc(CCNC(=S)Nc2cccc3ccccc23)cc1	-8	64*	-3	-2	-13	33	x
COc1ccc(/C=N/NC(=O)c2cccnc2)cc1COc1ccc(NC(C)=O)cc1	-22	52*	-4	40	12	26	x
Cc1ccc(NC(=S)N/N=C/c2ccc(Cl)c([N+](=O)[O-])c2)cc1	-5	41	-16	2	1	x	x
O=C(CN1C(=O)S/C(=C\C=C\c2ccccc2)C1=O)Nc1ccc(O)cc1	-56	78*	-29	-3	-26	42*	81*
CCn1c2ccccc2c2cc(NS(=O)(=O)c3ccccc3C)ccc21	-21	63*	4	40	11	47*	67*
C#CCn1c(S(=O)(=O)Cc2ccccc2Cl)nc(-c2ccccc2)c1-c1ccccc1	-68	73*	8	-15	75	47*	84*
Oc1c(I)cc(I)c2cccnc12	-13	93*	39	14	94*	72*	39*
C[C@H](CO)N1C[C@H](C)[C@@H](CN(C)S(=O)(=O)c2ccc(F)cc2)Oc2ccc(NC(=O)Nc3ccc(C(F)(F)F)cc3)cc2C1=O	15	75*	-2	13	5	16	x
Cc1c(C)n2c(SCC(=O)N3CCN(c4ccccc4)CC3)nnc2[nH]c1=O	1	2	3	1	-2	x	x
O=C(NC1CCCc2ccccc21)c1ccc(Br)cc1 (centres undefined)	6	7	-7	26	3	x	x
C[C@@H]1CN([C@@H](C)CO)C(=O)CCCn2nncc2CO[C@@H]1CN(C)C(=O)c1ccc(N2CCN(C)CC2)cc1	x	x	x	x	-4	x	x
CCN(CC)C(=O)c1[nH]cnc1C(=O)NC1CCN(C(=O)OC(C)(C)C)CC1	7	1	35	-5	16	x	x
